# Reference: PubChem BioAssay
# The source made the active and inactive calls.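 Rule for the calls, unless noted: active = fluorescence slope after compound addition differing from the mean of all screened samples at 99.7% confidence, in either direction; inactive = the rest.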
# Legend:
# [1] = inhibitors of TNFa-induced NFkB p65 translocation, primary screen, imaging, HUVEC, MLSMR starter and 10KST1 sets (AID 438;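 active = inhibition above 20% together with a positive visual image hit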;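 note: compound added about 3h40 before a 20 min TNFalpha stimulation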;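 for inhibition: signal is the nuclear over cytoplasmic p65 intensity ratio per well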); details: HUVEC TNFa-induced p65 nuclear translocation; cell count: measured here: nuclei count (cytotoxicity indicator), at 2.08 µM; inhibition: at 2 µM, stronger effect = higher value, 0% TNFa-plus-vehicle, 100% no-TNFa wells
# [2] = reduction of polyQ htt aggregates in cells – imaging, exon1htt(103Q)mCFP cells, high-content imaging, primary screen (AID 483;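 active = visual image review flags a hit and inhibition of aggregation exceeds 20%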;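 note: compound exposure lasted 3 days before fixation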;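 for nuclei count: percent of the per-plate median nuclei count of sample wells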); details: exon1htt(103Q)mCFP cell line, aggregate imaging, at 2 µM; inhibition of aggregation: stronger effect = higher value; nuclei count: measured here: cell count, toxicity
# [3] = endothelial E-selectin expression blockers – imaging, HUVEC, immunofluorescence, MLSMR starter and 10KST1 sets, primary screen (AID 487;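 active = visually confirmed hit in the image check and inhibition above 20%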;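 for inhibition: signal is fraction of cell area covered by stained E-selectin grains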;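 for nuclei count: 100% = median nuclei count of all wells on the same plate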); details: HUVEC TNFalpha-induced E-selectin immunofluorescence imaging, at 2 µM; inhibition: stronger effect = higher value; nuclei count: measured here: cell number, toxicity
# [4] = target: Voltage-gated potassium channel subunit beta-2 (Rattus norvegicus) (UniProt P62483); test: inhibitors of rat Kvbeta2 reductase activity – biochemical, NADPH fluorescence, primary screen (AID 622;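 active = fluorescence slope higher than the sample average by over 3 SD, cut at about -0.22 in these data, passing the limit was not always enough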;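 note: slope of raw intensity against log time taken from 70 to 1610 s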); details: recombinant KvBeta, 4-cyanobenzaldehyde reduction, at 10 µM, stronger effect = higher value
# [5] = target: Voltage-gated potassium channel subunit beta-2 (Rattus norvegicus) (UniProt P62483); test: enhancers of rat Kvbeta2 NADPH turnover – biochemical, NADPH fluorescence, primary screen (AID 623;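 active = NADPH fluorescence slope more negative than the mean of all samples by about 3 SD, 99.7% confidence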;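 note: fluorescence intensity change per second fitted from 20 to 320 s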); details: Recombinant KvBeta, NADPH fluorescence decrease slope, 10 min; at 10 µM; stronger effect = lower value
# [6] = target: Alpha-2C adrenergic receptor (Homo sapiens) (UniProt P18825); test: compounds altering alpha2C-coupled GIRK flux – cell-based, HEK293 alpha2C/GIRK1/2, thallium flux, primary screen (AID 624); details: thallium flux BTC fluorescence, at 10 µM, actives lie on both sides;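 note: slope of fluorescence ratio to pre-addition baseline per second over 15 to 24 s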
# [7] = blockers of RIG-like receptor reporter activation – cell-based, Sendai virus stimulus, luciferase, 10K MLSCN set, TLR/RLR signaling modifier project, primary screen (AID 602276;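 active = inhibition at or above 50% at 10 µM; inactive = inhibition below 50%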;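 note: firefly luciferase from ISG56 promoter only with Renilla not read in this screen; 0% = Sendai virus plus DMSO and 100% = medium plus DMSO without virus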); details: HEK293 RL24 IRF3 luciferase reporter, at 10 µM, stronger effect = higher value
# [8] = TLR3 IRF3 reporter activation blockers – cell-based, poly I:C stimulus, luciferase, 10K MLSCN set, primary screen (AID 602277;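 active = inhibition of the reporter signal at or above 50%; inactive = inhibition below 50%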); details: HEK293-TLR3 RL24 IRF3 luciferase reporter, at 10 µM, stronger effect = higher value
# Sequence of Voltage-gated potassium channel subunit beta-2 (Rattus norvegicus) (P62483 whole entry, looked up): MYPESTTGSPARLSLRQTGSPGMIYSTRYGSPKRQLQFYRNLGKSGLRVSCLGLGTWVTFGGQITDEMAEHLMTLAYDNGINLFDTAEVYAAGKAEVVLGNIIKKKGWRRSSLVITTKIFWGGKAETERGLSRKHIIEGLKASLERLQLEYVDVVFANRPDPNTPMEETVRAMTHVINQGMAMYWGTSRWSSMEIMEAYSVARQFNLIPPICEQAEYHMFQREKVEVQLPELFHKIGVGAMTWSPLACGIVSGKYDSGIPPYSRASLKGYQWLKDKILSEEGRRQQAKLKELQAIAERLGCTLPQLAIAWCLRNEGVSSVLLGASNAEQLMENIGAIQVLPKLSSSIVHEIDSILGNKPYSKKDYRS
# Sequence of Alpha-2C adrenergic receptor (Homo sapiens) (P18825 whole entry, looked up): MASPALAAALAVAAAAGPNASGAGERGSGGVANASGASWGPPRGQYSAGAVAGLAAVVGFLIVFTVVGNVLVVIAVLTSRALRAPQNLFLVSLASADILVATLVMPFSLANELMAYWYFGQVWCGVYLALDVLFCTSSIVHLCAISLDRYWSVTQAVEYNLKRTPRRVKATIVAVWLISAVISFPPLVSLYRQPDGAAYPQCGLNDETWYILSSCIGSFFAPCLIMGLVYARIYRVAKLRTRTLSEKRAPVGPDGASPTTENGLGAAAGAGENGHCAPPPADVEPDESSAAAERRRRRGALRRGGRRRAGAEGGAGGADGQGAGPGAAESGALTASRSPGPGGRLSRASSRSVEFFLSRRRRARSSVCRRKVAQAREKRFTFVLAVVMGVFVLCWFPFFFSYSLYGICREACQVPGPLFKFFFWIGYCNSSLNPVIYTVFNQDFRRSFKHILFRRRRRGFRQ
Structure (SMILES),cell count [1],inhibition [1],inhibition of aggregation [2],nuclei count [2],inhibition [3],nuclei count [3],fluorescence slope [4],NADPH fluorescence slope [5],slope [6],inhibition [7],inhibition [8]
CC(=O)Nc1ccc(NC(=O)c2cc(C)nn2-c2ccccc2)cc1,687,-6.1% (inactive),-15.3% (inactive),112%,-36.4% (inactive),129%,-0.539 (inactive),-1.7e-06 (inactive),0.00394 (inactive),-3.81% (inactive),0.294% (inactive)
Cc1cc2ncn(S(=O)(=O)c3ccc(S(=O)(=O)N4CCOCC4)cc3)c2cc1C,311,-3.3% (inactive),0.7% (inactive),93.4%,-98.8% (inactive),113%,-0.518 (inactive),1.7e-05 (inactive),0.00432 (inactive),-0.351% (inactive),3.91% (inactive)
O=C1CC(c2ccsc2)c2cc3c(cc2N1)OCCO3 (centres undefined),623,0% (inactive),-4.2% (inactive),87.6%,-78.5% (inactive),129%,-0.556 (inactive),-2.5e-05 (inactive),0.0063 (inactive),1.12% (inactive),21.1% (inactive)
CCC(C)NC(=O)CCNS(=O)(=O)c1ccc(Br)cc1 (centres undefined),605,-17% (inactive),17.5% (inactive),66.3%,-109% (inactive),118%,-0.325 (inactive),6.7e-06 (inactive),0.00362 (inactive),3.69% (inactive),33% (inactive)
COc1cc(NC(=O)CC(C)C)ccc1NC(=O)c1ccco1,612,-6% (inactive),10.4% (inactive),93.3%,44.4% (inactive),47.6%,-0.605 (inactive),1e-05 (inactive),0.00539 (inactive),-64.3% (inactive),-135% (inactive)
COc1ccc(S(=O)(=O)Cc2ccc(C(=O)N3CCOCC3)o2)cc1,551,-0.2% (inactive),-10.7% (inactive),93%,-79.8% (inactive),105%,-0.615 (inactive),-2.5e-05 (inactive),0.0067 (inactive),8.1% (inactive),19.3% (inactive)
CCOC(=O)CSc1nc2ccccc2n1CC(=O)N1CCN(c2ccccc2)CC1,436,14.9% (inactive),7.6% (inactive),98%,50.8% (inactive),99.5%,-0.569 (inactive),2.2e-05 (inactive),0.00504 (inactive),-4.03% (inactive),1.41% (inactive)
O=C(NCc1ccccc1)C1CCN(S(=O)(=O)c2cccc3cccnc23)CC1,823,-3% (inactive),19% (inactive),65.6%,-37.7% (inactive),111%,-0.57 (inactive),1.3e-05 (inactive),0.00702 (inactive),-3.36% (inactive),33.1% (inactive)
CC12CCC(C(=O)O)(c3nc(C#N)c(C#N)nc31)C2(C)C (centres undefined),437,-4.7% (inactive),26.3% (inactive),90.9%,-15.3% (inactive),106%,-0.618 (inactive),-3.8e-05 (inactive),0.0041 (inactive),15.9% (inactive),21.6% (inactive)
Cc1ccc(S(=O)(=O)N2CCCC(C(=O)NC3=NCCS3)C2)cc1 (centres undefined),306,7.4% (inactive),-0.7% (inactive),111%,-27.5% (inactive),106%,-0.601 (inactive),-3.9e-05 (inactive),0.00373 (inactive),14.7% (inactive),13.5% (inactive)
Cc1oc(-c2ccccc2F)nc1CS(=O)(=O)CC(=O)N1CCCCCC1,712,-1.1% (inactive),-22.4% (inactive),116%,-40.3% (inactive),117%,-0.57 (inactive),-9.9e-06 (inactive),0.00627 (inactive),-6.49% (inactive),1.53% (inactive)
CCc1nnc(NC(=O)CSc2nnc(-c3ccoc3C)n2CC(C)C)s1,714,3.2% (inactive),-3.8% (inactive),110%,15.4% (inactive),91%,-0.367 (inactive),4.9e-06 (inactive),0.0051 (inactive),16.7% (inactive),15.3% (inactive)
CC1(C)CC(=O)C(C=Nc2ccncc2)=C(O)C1,463,4.9% (inactive),3.3% (inactive),103%,-42.3% (inactive),120%,-0.607 (inactive),5e-06 (inactive),0.00629 (inactive),-2.33% (inactive),10.3% (inactive)
Cc1nc(N2CCN(c3ncccn3)CC2)c2oc3ccccc3c2n1,583,-8.7% (inactive),0.3% (inactive),106%,-56.1% (inactive),104%,-0.432 (inactive),-1.4e-05 (inactive),0.00731 (inactive),-3.03% (inactive),-57.2% (inactive)
